High-throughput results from PubChem.
hcDAF12 agonist: H. contortus DAF-12 nuclear receptor activators, primary screen, cell-based, luminescence, HEK293, lit1-tk-luc reporter; AID 652067, 2013; HEK293 hcDAF-12 lit1-tk-luc reporter; 0% DMSO, 100% Δ7-dafachronic acid; hit rate 1.4% among 370,000; activation, % at 6.8 µM;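 active means activation above the mean of all tested compounds plus 3 SD, cut at about 5.5% in these data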;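 further: 100% = response to 3 µM Δ7-dafachronic acid high control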
hgDAF12 agonist: H. glycines DAF-12 receptor agonists, primary screen, cell-based, luminescence, HEK293, GAL4 fusion, UAS-luciferase; Nuclear hormone receptor DAF-12 (Heterodera glycines), GAL4 fusion; HEK293 GAL4-hgDAF12 UAS-luciferase reporter, agonist luminescence; normalized to butyrate control; activation, % at 6.8 µM; hit rate 1.8% among 370,000;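 active means activation above a cutoff set at the mean of all screened compounds plus 3 SD, cut at about 10% in these data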;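 further: 0% = DMSO wells and 100% = sodium butyrate wells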
DAX1 inh-1: DAX1 (NR0B1) inhibitors, primary screen, cell-based, HEK293, Gal4-DAX1, luciferase luminescence | hit rate 0.99% among 340,000 | inhibition, % at 6.75 µM | HEK293 Gal4-DAX1 luciferase reporter | Nuclear receptor subfamily 0 group B member 1 (Homo sapiens), P51843;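 active means inhibition above the mean over all tested compounds plus 3 SD, cut at about 4.2% in these data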;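 further: 0% = DAX1-transfected cells with DMSO and 100% = empty-vector control cells with DMSO; inhibition shows as a rise in luminescence from relieved DAX1 repression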
Target sequence (P51843 207-470 limits assumed): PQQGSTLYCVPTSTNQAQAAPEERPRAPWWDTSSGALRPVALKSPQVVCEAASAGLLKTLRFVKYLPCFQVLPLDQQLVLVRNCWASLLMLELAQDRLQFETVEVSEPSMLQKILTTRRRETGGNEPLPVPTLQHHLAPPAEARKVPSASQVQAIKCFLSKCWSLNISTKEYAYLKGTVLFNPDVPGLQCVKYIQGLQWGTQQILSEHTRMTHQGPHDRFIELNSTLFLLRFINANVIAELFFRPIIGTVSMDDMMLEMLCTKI
ssDAF-12 act: S. stercoralis DAF-12 nuclear receptor activators, primary screen, cell-based, luminescence, HEK293, GRIP1 co-expression, lit1-tk-luc. HEK293 ssDAF-12/GRIP1 lit1-tk-luc reporter; % of 3 µM dafachronic acid response. activation, % at 6.8 µM. hit rate 1% among 370,000;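 active means activation above the mean over all tested compounds plus 3 SD, cut at about 0.9% in these data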;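 further: 0% = DMSO-only wells and 100% = 3 µM delta7-dafachronic acid wells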
SMARCA2 act: SMARCA2 (BRM) function activators, primary screen, cell-based, luminescence, high throughput; MG213 cells, MMTV-luciferase reporter, dexamethasone, overnight; activation, % at 9.1 µM; hit rate 1% among 370,000; in the data active means activation above about 7.8%;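 further: 0% = vehicle wells and 100% = reference activator wells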
DAX1 inh-2: DAX1 (NR0B1) inhibitors on StAR promoter, primary screen, cell-based, luminescence, SF-1 (NR5A1), full-length DAX-1 | hit rate 1.1% among 370,000 | HEK293T StAR-luciferase reporter, SF-1/DAX-1 repression relief | inhibition, % at 6.8 µM;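 active means inhibition above the mean over all tested compounds plus 3 SD, cut at about 3.6% in these data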;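 further: 0% = DAX-1 cells with DMSO and 100% = cells lacking DAX-1 with DMSO; higher inhibition means more luminescence from relief of DAX-1 repression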
SMARCA2 conf: SMARCA2 (BRM) function activators, confirmation, cell-based, luminescence, triplicate; hit rate 30% among 3,500; shares compounds with SMARCA2 act; activation, % at 9.1 µM; MG213 cells, MMTV-luciferase with dexamethasone, overnight; MG213 cells expressing E1A, Rb sequestered; DMSO wells 0%, reference activator 100%; AID 652260, 2013;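 active means activation above its plate's cutoff, the mean activation of tested wells plus 3 SD, cut at about 7.9% in these data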
VP16 Luc act: GAL4-VP16 luciferase reporter activation, counter-screen for SMARCA2 (BRM) activator project, cell-based, pG5luc, luminescence, high throughput | AID 686939, 2013 | activation, % at 9.1 µM | hit rate 41% among 3,500 | HEK293 GAL4-VP16 pG5luc reporter; scaled: DMSO wells 0%, SAHA wells 100% | shares compounds with SMARCA2 act;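 active means activation above the solvent-only control well mean plus 3 SD, averaged across control plates, cut at about 5.2% in these data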
An asterisk follows results filed as active. Most compounds without a hit are left out; they make up all but 4.8% or so of the library.

What do the screens show for `Cc1cccc(NC(=S)NC(=O)c2ccc(-c3ccccc3)cc2)n1`?
hcDAF12 agonist: 2; hgDAF12 agonist: 10; DAX1 inh-1: 1; ssDAF-12 act: 0; SMARCA2 act: 11*; DAX1 inh-2: 1; SMARCA2 conf: 10*; VP16 Luc act: 6.7*

Results for O=C(CSc1nnc(-c2cnccn2)n1-c1ccccc1)Nc1ccc2cn[nH]c2c1 ?
hcDAF12 agonist: 3; hgDAF12 agonist: 0; ssDAF-12 act: 0; SMARCA2 act: 8.7*; DAX1 inh-2: 0; SMARCA2 conf: 3; VP16 Luc act: -1

Results for CC(C)(C)C(=O)Nc1ccnn1C1CCN(C(=O)c2ccc(Cl)cc2F)CC1 ?
hcDAF12 agonist: 0; hgDAF12 agonist: 2; DAX1 inh-1: 0; ssDAF-12 act: -1; SMARCA2 act: 14*; DAX1 inh-2: 1; SMARCA2 conf: -1; VP16 Luc act: 2

Results for OCc1nc2ccc(Cl)cc2[nH]1 ?
hcDAF12 agonist: -1; hgDAF12 agonist: 4; DAX1 inh-1: -1; ssDAF-12 act: 0; SMARCA2 act: -5; DAX1 inh-2: -1

How did COC(=O)C1CCc2c(ccc3c2CCCC3)C1=O (stereo not given) do in these assays?
hcDAF12 agonist: 1; hgDAF12 agonist: 6; DAX1 inh-1: 4.4*; ssDAF-12 act: -1; SMARCA2 act: 11*; DAX1 inh-2: 4.3*; SMARCA2 conf: 6; VP16 Luc act: 8.5*

What do the screens show for `COc1cc(/C=N/NC(=O)c2nonc2C)ccc1O`?
hcDAF12 agonist: 0; hgDAF12 agonist: 7; DAX1 inh-1: 0; ssDAF-12 act: 0; SMARCA2 act: 9.4*; DAX1 inh-2: 0; SMARCA2 conf: 6; VP16 Luc act: 0

What do the screens show for `Cc1nc2ccc(NC(=O)c3cnc(Cl)c(Cl)c3)cc2s1`?
hcDAF12 agonist: 1; hgDAF12 agonist: 8; DAX1 inh-1: 0; ssDAF-12 act: -1; SMARCA2 act: 0; DAX1 inh-2: 1

What do the screens show for `CCCCN1C(=O)N2Cc3ccc(C)cc3C2CS1(=O)=O` (stereo not given)?
hcDAF12 agonist: 2; hgDAF12 agonist: 6; ssDAF-12 act: -1; SMARCA2 act: 2; DAX1 inh-2: 2

How did CC(C)(C)C(=O)Nc1nc(-c2ccc3c(c2)OCO3)cs1 do in these assays?
hcDAF12 agonist: 1; hgDAF12 agonist: 10; DAX1 inh-1: 4; ssDAF-12 act: 0; SMARCA2 act: 6; DAX1 inh-2: 1

How did O=C(O)c1ccc2nc(-c3ccccc3)c(-c3ccccc3)nc2c1 do in these assays?
hcDAF12 agonist: 1; hgDAF12 agonist: -4; DAX1 inh-1: -2; ssDAF-12 act: -1; SMARCA2 act: 10*; DAX1 inh-2: -1; SMARCA2 conf: 4; VP16 Luc act: 2
